From PubChem BioAssay
This is a sample that favours compounds with a hit; in the whole collection about 7.3% have one here.
NPC1 promoter act = activators of NPC1 promoter; Huh7 NPC1 promoter luciferase reporter, 24 h; Potency, µM (highest dose often 9.22 µM), inactives show at the highest dose activation, usual class: activators; 320,000 tested, 2.4% active; further: % of control where 0% means no effect; nearly all actives have a fitted effect of over 60% in size
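Stable NPC1-promoter luciferase Huh7 line; cpd (DMSO) 24 h, 37 °C, 5% CO2; Amplite luciferase reagent 10 min RT; luminescence readout. qHTS format.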
FLuc modulator = inhibits or activates purified firefly luciferase, miR-21 counter-screen; P08659; purified FLuc, Km substrates, luminescence inhibition; Potency, µM (top dose mostly 57.5 µM), without a hit: at the highest dose activity change, negative = inhibition, usual class: inhibitors; 360,000 tested, 6.9% active; AID 588342;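 further: plate controls were vehicle for no effect and reference inhibitor for full effect; nearly all actives have a fitted effect of over 55% in size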
Target sequence (P08659 whole entry, looked up): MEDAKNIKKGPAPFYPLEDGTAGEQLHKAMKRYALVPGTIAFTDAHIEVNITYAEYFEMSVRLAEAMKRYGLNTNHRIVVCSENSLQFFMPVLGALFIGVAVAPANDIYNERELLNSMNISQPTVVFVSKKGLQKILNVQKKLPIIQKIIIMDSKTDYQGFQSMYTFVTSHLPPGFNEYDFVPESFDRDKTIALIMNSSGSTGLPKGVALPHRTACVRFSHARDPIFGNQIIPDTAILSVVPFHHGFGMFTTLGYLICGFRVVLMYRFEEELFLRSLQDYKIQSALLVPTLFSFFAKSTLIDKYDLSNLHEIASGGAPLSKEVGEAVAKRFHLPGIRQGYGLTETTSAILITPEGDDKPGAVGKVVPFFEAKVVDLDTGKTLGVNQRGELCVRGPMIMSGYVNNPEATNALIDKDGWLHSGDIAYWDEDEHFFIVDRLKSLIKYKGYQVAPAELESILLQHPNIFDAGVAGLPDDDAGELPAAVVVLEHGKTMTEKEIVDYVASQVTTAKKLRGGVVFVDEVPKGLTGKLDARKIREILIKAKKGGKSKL
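Purified P. pyralis luciferase, 10 nM final, with Km-level 10 uM D-luciferin and 10 uM ATP in 50 mM Tris acetate pH 7.5, 10 mM Mg acetate, 0.01% Tween-20, 0.05% BSA; 6-point qHTS titration about 60 µM downward; luminescence read.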
uPA surface inh = cell surface uPA generation inhibition; cell surface uPA generation assay, qHTS; Potency, µM (series often up to 38.3 µM), for the others: at the highest dose activity change, negative = inhibition, actives largely listed as inhibitors; 330,000 tested, 0.31% active; AID 540303; active means well fitted inhibition curve with a large enough effect; inconclusive means small, poorly fitted or top-dose-only effect; inactive means no such curve, though single readings can be large or run the other way; tested in mouse RAW 264.7 cells; further: on the % scale 0 is the no-effect control and ±100 the full control effect; nearly all actives have a fitted effect of over 55% in size
Rab9 promoter act = activators of Rab9 promoter; Huh7 Rab9 promoter-luciferase reporter, luminescence, 24 h; Potency, µM (top dose mostly 9.22 µM), without a hit: at the top dose activation, negative = inhibition, usual class: activators; 320,000 tested, 2.8% active; further: % of control where 0% means no effect; nearly all actives have a fitted effect of over 60% in size
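Luminescence read-out: Huh7 cells stably expressing Rab9-luciferase, treated 24 h with compound at 37 °C, then lysed with luciferase reagent for 10 min at ambient before reading.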
ELG1 genotoxic = genotoxicity induction in ELG1-luciferase HEK293T cells; Potency, µM (highest dose often 46 µM), without a hit: top-dose activity change, positive = activation, hits mostly activators; HEK293T ELG1-luciferase reporter, luminescence, 16 h; AID 504466; 330,000 tested, 1.3% active; further: % of control where 0% means no effect; nearly all actives have a fitted effect of over 60% in size
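Reporter readout depends on ELG1 protein level, which increases with genetic stress. After 16 hr compound exposure at 37 °C, luciferase activity was quantified using ONE-Glo.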
SMN2 splice up = SMN2 splice variant enhancement; HEK293 SMN2-luciferase splicing reporter, luminescence, 30-36 h; 210,000 tested, 2.8% active; Potency, µM (doses to about 46.1 µM), for inactives: top-dose activity change, positive = activation, actives largely listed as activators; further: % of control where 0% means no effect; nearly all actives have a fitted effect of over 55% in size
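HEK293 cells carry an SMN2 […]–luciferase reporter in which exon 7 inclusion puts luciferase in frame. Cells were plated 10-12 h before compound addition, then incubated 30-36 h at 37C. ONE-Glo luminescence was read; sodium butyrate at 4.5 mM final served as control.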
An asterisk follows results filed as active; ? = inconclusive; · = not tested or not shown. Unless noted, the call rests on the fitted dose curve; in most records, active means well fitted curve in the direction sought with a large enough effect; inconclusive means small, poorly fitted or top-dose-only effect, or another doubt; inactive means no such curve, though single readings can be large; an effect the other way counts as inactive or inconclusive. Potency means the concentration at half of the fitted maximal effect.

SMILES	NPC1 promoter act	FLuc modulator	uPA surface inh	Rab9 promoter act	ELG1 genotoxic	SMN2 splice up
COC(=O)c1ccc(NC(=O)CN(C)S(=O)(=O)c2ccc3c(c2)CCCC(=O)N3)cc1	·	2.6%	·	·	·	·
CC(C)c1nc(SCC(=O)Nc2ccc(C(=O)O)cc2)c2c3c(sc2n1)CCCC3	-1.8%	26.9µM*	·	-0.7%	9.5%	·
O=C(Nc1nc2c(Br)cc(Br)cc2c(=O)s1)c1ccco1	-8.5%	-4.5%	-4.1%	-3.6%	2.2%	·
Oc1ccc2ccccc2c1C=NNc1ccccn1	·	·	-10.8%	·	·	·
CCOc1ccc(-n2nc3cc(C)c(N)cc3n2)cc1	0.447µM*	0.338µM*	?	0.447µM*	?	·
O=C(NCc1ccco1)c1ccc(Cn2c(SCc3ccccc3)nc3cccnc32)cc1	·	6.75µM*	·	·	·	·
COc1ccc(/C=C/C(=O)c2oc3ccc(F)cc3c2C)cc1	11.2%	9.53µM*	2.5%	0.8%	2.6%	-35.5%
Cn1c(-c2ccc(F)cc2)cnc1SCC(=O)N1CCCc2ccccc21	-0.6%	?	0.9%	-6.2%	0.5%	-10.5%
Cc1cccc(-c2ocnc2C(=O)Nc2ccccc2NC(=O)c2ccccn2)c1	-0.6%	13.5µM*	-0.2%	0.0%	-16.2%	·
O=C(Nc1ccccn1)c1sc2cccc(F)c2c1Cl	?	0.379µM*	-9.8%	?	?	2.51µM*
C/C(=N\NC(=O)c1ccccc1O)C1C(=O)c2ccccc2C1=O	?	13.5µM*	1.3%	27.9%	8.2µM*	10µM*
CCOC(=O)c1sc(/N=C/c2ccc(O)cc2O)cc1C	9.7%	1.35µM*	-7.3%	9.5%	6.6%	-2.3%
COc1ccc(N2CC(NC(=O)c3ccc(S(=O)(=O)N4CCCCC4)cc3)CC2=O)cc1OC (stereo not drawn)	·	-10.1%	·	·	·	·
COc1cccc(Cn2c(=O)c(-c3cccc(C#N)c3)nc3cnc(Nc4ccccc4)nc32)c1	·	·	·	·	·	-10.3%
Cc1ccc2c(Sc3ccc(Cl)cc3)c(C(=O)NCCC(C)C)[nH]c2c1	·	-15.5%	·	·	·	·
Cc1cc(C(=O)COC(=O)c2nccnc2N)c(C)n1C	3.16µM*	9.53µM*	-3.6%	0.501µM*	6.51µM*	11.2µM*
CC(c1ccco1)N(C(=O)COc1ccc(Cl)cc1Cl)c1ccccn1 (stereo not drawn)	24.4%	4.26µM*	-10.5%	?	2.31µM*	14.4%
CC(C)(C)NC(=O)CSc1nc2ccc(Nc3nc(N4CCOCC4)nc(N4CCOCC4)n3)cc2s1	-3.9%	-15.8%	?	-12.1%	-18.4%	-48.5%
COc1c(C)cc(Br)cc1C(=O)NC(=S)Nc1ccc(Cl)c(C(=O)O)c1	15.3%	23.9µM*	3.4%	19.5%	9.5%	·
CCS/C(N)=N/N=C/c1cc(C)ccc1O	1.58µM*	0.953µM*	-10.0%	?	1.16µM*	11.2µM*
COc1cccc(CNC(=O)Cn2ncc3c4ccccc4n(Cc4ccccc4)c3c2=O)c1	·	-1.0%	·	·	·	15.2%
O=C(NC(=S)NCCCN1CCOCC1)c1ccc([N+](=O)[O-])cc1	2.1%	3.1%	0.0%	1.4%	-1.1%	-3.6%
O=C(O)c1cc(/C=C/C(=O)c2cc(F)ccc2O)c2c(c1)COCO2	0.8%	30.1µM*	?	-1.8%	11.6%	·
Cc1cccc2cc(CN(C(=O)c3cccc(Cl)c3)c3ccccc3)c(=O)[nH]c12	·	1.8%	·	·	·	20.8%
CCCCOc1ccc(-c2ncc(Cl)cn2)cc1	2.51µM*	2.69µM*	5.0%	1.78µM*	12.6µM*	12.6µM*
NC(=S)N/N=C/c1ccc(C23CC4CC(CC(C4)C2)C3)cc1	-0.8%	21.3µM*	-16.3%	-6.9%	?	·
O=C(OCc1cc([N+](=O)[O-])cc2c1OCOC2)c1ccc2ccccc2n1	-5.7%	0.3%	-1.9%	6.5%	6.9%	5.7%
Cc1ccc(S(=O)(=O)N2CCOCC2)cc1C(=O)Nc1ccccc1C(=O)O	·	-18.8%	·	·	·	-14.9%
COc1cc(C(=O)OCC(=O)c2cc(C)n(C)c2C)cc(OC)c1OC	-18.8%	-19.0%	-10.5%	1.6%	-3.9%	-4.5%
